The results in this text go back to PubChem BioAssay.

Values joined by “and” are separate entries in the source; they are usually repeats but may differ in a detail not shown here. Equal entries are not always repeated. Active and inactive are the calls of the source. Unless noted, no rule for the calls is given here.

A short description of assay [1]: signal quenchers or enhancers, Cy5 substrate/SSB – biochemical, NIH Clinical Collection, E. coli SSB, artefact control for HCV NS3 helicase inhibitor project (AID 743268). As to conditions: Cy5-oligo bound E. coli SSB, fluorescence interference.
In assay [2] the test system is Hepatitis C virus NS3 helicase. The assay is described as follows: blockers of NS3h binding to DNA – biochemical, fluorescence polarization, NIH Clinical Collection, primary screen (AID 743270). Conditions: NS3 helicase binding to Cy5-dT15 DNA, stronger effect = higher value, concentration not given here. For orientation: Polarisation of emitted light reports the rotation of a fluorescent probe.

For assay [3], the target named is Single-stranded DNA-binding protein (Escherichia coli (strain K12)) (UniProt P0AGE0). As to the kind of experiment: SSB-ssDNA binding inhibitors – biochemical, fluorescence polarization, NIH Clinical Collection, counter-screen for HCV NS3 helicase inhibitor project (AID 743271; in the data active = inhibition above about 28%). Conditions: E. coli SSB-DNA binding, stronger effect = higher value, concentration not given here.

Assay [4] is described as follows: compounds distorting NS3 helicase fluorescence signal – biochemical, NIH Clinical Collection, artefact control for HCV NS3 helicase inhibitor project (AID 743272).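 Also: HCV NS3 helicase with a Cy5 labelled single stranded DNA probe.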 Conditions: fluorescence interference counterscreen, HCV NS3 helicase assay; stronger effect = lower value. (In general: Counterscreens check selectivity or assay interference.)
The nature of assay [5]: Wnt pathway potentiators raising nuclear beta-catenin – imaging, WNT3A-conditioned medium, mouse C2C12, NPC library, primary screen (AID 1117326; in the data active = nuclear beta-catenin stimulation mostly above about 4.2%, no sharp cut-off; inactive = mostly below about 10%). Conditions: stronger effect = higher value.
The nature of assay [6]: stimulators of insulin release from INS-1E, primary screen, cell-based, 5 mM glucose, NPC library (AID 1117329;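 active = compound raises insulin release from rat beta cells at 5 mM glucose, no numeric limit stated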). Conditions: rat INS-1E insulin secretion, at 10 µM, stronger effect = higher value.
A short description of assay [7]: growth inhibition of GSK3B-pretreated HCT116 cells – cell-based, CellTiter-Glo, 0.2 to 20 µM (AID 1117336;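 active = compounds lowering colon cancer cell viability after pretreatment blocking the GSK3B kinase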). As to conditions: HCT116 viability after GSK3B inhibitor, at 20 µM, stronger effect = higher value. Background: In ATP-based viability assays light output follows the ATP content of the culture.
Assay [8] is described as follows: inhibition of endothelial tube formation, primary screen, imaging, VEGF stimulated, CD31 staining, tube area, NPC library (AID 1117340;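 active = compound that reduces growth-factor-driven endothelial tube area in a mixed cell culture, no cutoff stated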). As to conditions: VEGF-stimulated ADSC/ECFC co-culture, at 10 µM, stronger effect = higher value.
Assay [9] is described as follows: GLP1 release stimulators, primary, NCI-H716, NPC library (AID 1117341;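 active = compound raises GLP1 secretion from the human gut endocrine cells, with no numeric limit stated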). As to conditions: NCI-H716 cells, at 10 µM, stronger effect = higher value.
Assay [10] is described as follows: HCT116 colon cancer cell growth inhibition, primary screen, CellTiter-Glo luminescence, NPC library (AID 1117342;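 active = compounds that lower survival of HCT116 colon cancer cells in the luminescence readout, no numeric limit stated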). As to conditions: at 20 µM (top of the series).
The nature of assay [11]: reduced SW480 viability measured with CellTiter-Glo, NPC library, primary (AID 1117343;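 active = compounds that lower viability of the colon cancer cells in the luminescence readout, with no numeric limit stated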). Conditions: CellTiter-Glo luminescence; at 20 µM (top of the series).
Assay [12] in a line: NPC library primary testing for decreased DLD-1 cell viability via CellTiter-Glo (AID 1117346;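 active = compounds that lower survival of DLD-1 colon cancer cells in the luminescence readout, no cutoff given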). As to conditions: DLD-1 viability, CellTiter-Glo luminescence; at 20 µM (top of the series).
Assay [13] addresses 6-phosphogluconate dehydrogenase, decarboxylating (Homo sapiens) (UniProt P52209). As to the kind of experiment: inhibition of human phosphogluconate dehydrogenase – biochemical, recombinant enzyme, NADPH absorbance, primary screen (AID 1159550;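 active = at least 20% inhibition of 6-phosphogluconate dehydrogenase activity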). Conditions: recombinant 6PGD, NADPH absorbance 341 nm; at 10 µM; stronger effect = higher value.
Assay [14] in a line: EMT-state selective cytotoxicity in co-culture – imaging, PC-3E GFP, TEM4-18 mCherry, primary screen (AID 1345086;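 active = compounds killing one labelled cell type while sparing the other, by normalised counts and ratio limits, not self-fluorescent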;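 as to all read-outs here: cells exposed to compound for 72 h before imaging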;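 as to red/green cell ratio (normalised): normalised mesenchymal count divided by normalised epithelial count so high means epithelial killing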). Conditions: PC-3E GFP / TEM4-18 mCherry co-culture, imaging cell counts, at 1 µM; for red/green cell ratio (normalised): actives lie on both sides, counts scaled to control wells, 1 = unselective.
Assay [15] can be described thus: MELAS cybrid and Rieske KO viability enhancers – cell-based, MELAS cybrids, Rieske KO mouse fibroblasts, CellTiter-Glo, primary screen (AID 1508586;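 active = mean z-score across replicates of 1.96 or higher in either the MELAS or the Rieske mutant cell line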;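 also: z relative to plate mean and SD of compound and empty wells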). As to conditions: low glucose.
For assay [16], the target named is NAD(+) hydrolase SARM1 (Homo sapiens) (UniProt Q6SZW1). The assay is described as follows: blocking NAD cleavage by SARM1 SAM-TIR – cell lysate, NAD-Glo luminescence (AID 1508614;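 active = compound whose remaining NAD level is above about 45 nM, limit read from the data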;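 also: higher remaining NAD means stronger inhibition of SARM1 NADase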). As to conditions: SAM-TIR HEK293T lysate NADase, at 1 µM, stronger effect = higher value.
Assay [17] has as its target Mitogen-activated protein kinase 7 (Homo sapiens) (UniProt Q13164). As to the kind of experiment: Gal4-ERK5 driven luciferase induction – cell-based, HTS, primary screen (AID 1508626;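 active = luciferase signal above three times the same-plate solvent-only control wells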;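 also: luciferase driven by Gal4-ERK5 fusion binding five Gal4 sites before minimal TATA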). Conditions: HeLa Gal4-ERK5 transactivation, 18 h, at 5 µM, stronger effect = higher value.
Another assay deals with F380Y. As to the kind of experiment: BK channel mutant inhibitors and activators – cell-based, U2OS BacMam, thallium flux, beta subunits, selectivity assay, profiling panel (AID 1259406;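 active = thallium flux through the channel raised or lowered by more than 3 SD from vehicle-only wells, actives on both sides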;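 also: initial slope of Thallos dye fluorescence rise after thallium is added; log ratio against the mean of 0.3% DMSO vehicle wells on the same plate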). Conditions: U2OS BacMam BK variants, at 30 µM.
Assay [18] can be described thus: viability loss with induced miR-34 in A549 – imaging, A549 dox-inducible miR-34, nuclei and caspase counts, primary screen (AID 1347080;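 active = compounds whose cell count with miR-34 switched on is under 0.7 times the count with it off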). As to conditions: A549 miR-34 inducible, Hoechst nuclei count, 48 h.
Assay [19] in a line: P. berghei load reduction in hepatocytes – cell-based, HepG2, luciferase luminescence, HepG2 viability, primary screen (AID 624349; in the data active = parasite load remaining mostly below about 12%, no sharp cut-off; inactive = mostly above about 10%;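 also: 100% = mean of DMSO negative control wells on the same plate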). Conditions: P. berghei liver stage in HepG2, luciferase luminescence, concentration not given here; parasite load remaining: stronger effect = lower value; viability: measured here: HepG2 viability without parasites.
Where [20] appears, read: measured here: epithelial PC-3E GFP cell survival.
Setting [21] is: measured here: mesenchymal TEM4-18 mCherry cell survival.
[22] abbreviates: MELAS cybrid survival, CellTiter-Glo 48 h, stronger effect = higher value.
The mark [23] stands for this setting: Rieske KO mouse fibroblast survival, CellTiter-Glo 72 h.

Chain of NAD(+) hydrolase SARM1 (Homo sapiens) (Q6SZW1 whole entry, looked up, the tested form may be a part): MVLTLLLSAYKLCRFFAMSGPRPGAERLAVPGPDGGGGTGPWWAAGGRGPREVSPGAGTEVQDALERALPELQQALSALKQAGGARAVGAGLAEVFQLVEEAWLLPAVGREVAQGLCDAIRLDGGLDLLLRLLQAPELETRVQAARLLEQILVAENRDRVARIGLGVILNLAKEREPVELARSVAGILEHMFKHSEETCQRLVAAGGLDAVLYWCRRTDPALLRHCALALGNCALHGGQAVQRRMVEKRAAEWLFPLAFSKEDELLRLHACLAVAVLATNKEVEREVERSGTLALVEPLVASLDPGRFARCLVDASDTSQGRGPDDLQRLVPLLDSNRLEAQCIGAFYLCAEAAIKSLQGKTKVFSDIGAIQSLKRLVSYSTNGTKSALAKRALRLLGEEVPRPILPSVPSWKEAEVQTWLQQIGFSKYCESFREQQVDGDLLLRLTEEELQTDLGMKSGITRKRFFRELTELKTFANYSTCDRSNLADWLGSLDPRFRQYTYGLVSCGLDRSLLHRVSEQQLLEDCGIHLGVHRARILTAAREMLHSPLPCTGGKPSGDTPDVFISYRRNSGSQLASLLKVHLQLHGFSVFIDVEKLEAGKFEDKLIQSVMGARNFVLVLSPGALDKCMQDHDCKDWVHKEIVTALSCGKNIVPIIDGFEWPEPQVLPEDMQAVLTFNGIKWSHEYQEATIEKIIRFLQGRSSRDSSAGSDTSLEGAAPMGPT
Chain of 6-phosphogluconate dehydrogenase, decarboxylating (Homo sapiens) (P52209 whole entry, looked up): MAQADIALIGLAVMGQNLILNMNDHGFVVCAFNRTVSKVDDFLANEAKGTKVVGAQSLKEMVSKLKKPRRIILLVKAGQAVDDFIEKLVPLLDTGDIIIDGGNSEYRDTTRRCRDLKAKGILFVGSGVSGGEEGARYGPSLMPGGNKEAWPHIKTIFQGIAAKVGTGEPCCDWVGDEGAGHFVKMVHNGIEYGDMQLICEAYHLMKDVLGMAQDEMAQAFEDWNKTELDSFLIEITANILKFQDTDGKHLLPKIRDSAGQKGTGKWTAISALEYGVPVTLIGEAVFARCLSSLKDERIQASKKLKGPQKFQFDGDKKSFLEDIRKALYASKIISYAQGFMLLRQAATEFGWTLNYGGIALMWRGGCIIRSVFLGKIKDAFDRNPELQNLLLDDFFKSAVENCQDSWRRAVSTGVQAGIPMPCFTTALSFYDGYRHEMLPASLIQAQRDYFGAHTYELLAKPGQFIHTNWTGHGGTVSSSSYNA
Chain of Mitogen-activated protein kinase 7 (Homo sapiens) (Q13164 whole entry, looked up, the tested form may be a part): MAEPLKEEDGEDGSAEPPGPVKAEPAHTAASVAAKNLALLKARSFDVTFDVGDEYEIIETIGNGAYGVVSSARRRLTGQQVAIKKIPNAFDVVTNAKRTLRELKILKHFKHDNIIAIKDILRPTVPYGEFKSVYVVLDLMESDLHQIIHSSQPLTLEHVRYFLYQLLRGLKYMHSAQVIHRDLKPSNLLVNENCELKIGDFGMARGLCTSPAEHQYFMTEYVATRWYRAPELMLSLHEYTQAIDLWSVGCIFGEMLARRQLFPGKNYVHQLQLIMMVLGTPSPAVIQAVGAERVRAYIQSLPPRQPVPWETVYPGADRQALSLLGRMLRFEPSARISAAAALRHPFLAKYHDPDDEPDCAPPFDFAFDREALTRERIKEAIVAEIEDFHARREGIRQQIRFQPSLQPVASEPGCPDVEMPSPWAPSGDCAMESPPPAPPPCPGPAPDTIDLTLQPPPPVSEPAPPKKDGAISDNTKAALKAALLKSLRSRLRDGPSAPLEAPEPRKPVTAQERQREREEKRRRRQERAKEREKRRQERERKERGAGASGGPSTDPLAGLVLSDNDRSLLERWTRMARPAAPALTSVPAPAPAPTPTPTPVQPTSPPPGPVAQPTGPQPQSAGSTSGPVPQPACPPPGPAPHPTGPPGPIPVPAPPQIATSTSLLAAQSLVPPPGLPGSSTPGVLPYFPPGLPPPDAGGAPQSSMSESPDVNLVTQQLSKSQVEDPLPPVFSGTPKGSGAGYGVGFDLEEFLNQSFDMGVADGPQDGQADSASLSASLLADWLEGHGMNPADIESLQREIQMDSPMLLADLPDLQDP

The term inhibition denotes the relative decrease from the control value, in per cent. As to `CCN(CC)CC(=O)Nc1c(C)cccc1C`, the fluorescence ratio was 1.01 (inactive) in assay [1] and 0.96 (inactive) in assay [4]. Further, the inhibition was -1.98% (inactive) in assay [2], -0.87% (inactive) in assay [3] and -1.54% (inactive) in assay [13]. Besides, the nuclear beta-catenin stimulation is -0.4% (inactive) in assay [5] (at 10 µM) and 0.8% in [5] (stimulation, at 2 µM). Moreover, the insulin secretion stimulation in assay [6] was -1.4% (inactive). Also, the viability decrease in assay [7] is -9.9% (inactive). In [8], the tube area decrease was 9.2% (inactive). The GLP1 secretion stimulation in [9] is 0.9% (inactive). The inhibition of viability in assay [10] was -5.2% (inactive). Also, the values for the viability decrease (inhibition) in assay [11] and in assay [12] were -0.2% (inactive) and 0.45% (inactive), respectively. The red/green cell ratio (normalised) in assay [14] is 1.11 (inactive). In addition, the normalised cell number in [14] (setting [20]) was 1.01; in [14] (setting [21]), 1.12. Moreover, the z-score in assay [15] (setting [22]) was -0.329 (inactive) and 0.222 (inactive) and 0.215 (inactive); in [15] (setting [23]), -0.148 and 0.143 and 0.303. In [16], the remaining NAD is 10 nM (inactive). Also, the luciferase signal in [17] was 48 AU (inactive). The log fold change Tl+ flux in the assay on F380Y is 0.00448 (inactive).

`CC(=O)S[C@@H]1CC2=CC(=O)CC[C@]2(C)[C@H]2CC[C@@]3(C)[C@@H](CC[C@@]34CCC(=O)O4)[C@H]12`: the fluorescence ratio in assay [1] was 0.99 (inactive); in assay [4] it was 0.9 (inactive). Further, the inhibition in [2] was -3.18% (inactive); in [3] it was -0.48% (inactive); in assay [13] it was 14.1% (inactive). Moreover, the nuclear beta-catenin stimulation is 4.4% (inactive) in assay [5] (at 10 µM) and 2.4% in [5] (stimulation, at 2 µM). In [6], the insulin secretion stimulation was -2% (inactive). Further, in assay [7], the viability decrease is -2% (inactive). Besides, the tube area decrease in assay [8] was 17% (inactive). Further, the GLP1 secretion stimulation in [9] is 2.4% (inactive). In addition, in assay [10], the inhibition of viability is 28.7% (inactive). Besides, the viability decrease (inhibition) in [11] was 41.7% (inactive); in [12], 26.4% (inactive). Further, the fold change is 0.941 (inactive) and 0.878 (inactive) and 0.848 (inactive) in assay [18] (stronger effect = lower value, cell number ratio, induced over uninduced); 1.96 and 1.1 and 1.66 in [18] (measured here: relative caspase fold change +Dox/-Dox). The cell count was 8520 and 7420 and 8230 in assay [18] (measured here: total cells with miR-34 induction, stronger effect = lower value); 9050 and 8450 and 9710 in assay [18] (measured here: total cells without miR-34 induction). In addition, the z-score in [15] (setting [22]) was 0.887 (inactive) and 0.469 (inactive); in assay [15] (setting [23]), 0.325 and -0.236. Moreover, the remaining NAD in [16] is 10 nM (inactive). Further, the luciferase signal in assay [17] is 56 AU (inactive). Moreover, the log fold change Tl+ flux with F380Y is -0.00371 (inactive).

For orientation: viability means a read-out of living cells in per cent, often relative to untreated cells. Consider `CCOC(=O)N1CCC(=C2c3ccc(Cl)cc3CCc3cccnc32)CC1`, for which the parasite load remaining in [19] is 39.1% (inactive) and 10.2% (inactive) and 5.21% (inactive). The viability in assay [19] is 101% and 59.1% and 70%. Further, the fluorescence ratio was 0.91 (inactive) in [1] and 0.9 (inactive) in [4]. Also, the figures for the inhibition in [2], in assay [3] and in [13] were -3.56% (inactive), 6.83% (inactive) and 4.3% (inactive), respectively. For the same compound, the nuclear beta-catenin stimulation in [5] (at 10 µM) was 1.8% (inactive); in assay [5] (stimulation, at 2 µM), 1%. Further, in assay [6], the insulin secretion stimulation was 6.9% (inactive). In [7], the viability decrease was 94.1% (active). Moreover, the tube area decrease in assay [8] is 39.2% (inactive). In addition, the GLP1 secretion stimulation in [9] is 14.3% (inactive). The inhibition of viability in assay [10] is 98.8% (active). Besides, the viability decrease (inhibition) in [11] was 94% (active); in [12], 97.2% (active). For the same compound, the red/green cell ratio (normalised) in assay [14] was 1.35 (inactive). The normalised cell number in assay [14] (setting [20]) is 0.99; in [14] (setting [21]), 1.34. The z-score in assay [15] (setting [22]) is -0.418 (inactive) and -1.77 (inactive) and -2.01 (inactive); in assay [15] (setting [23]), 0.823 and 1.1 and 0.356. The remaining NAD in assay [16] was 10 nM (inactive). Moreover, in [17], the luciferase signal was 48 AU (inactive).
